For part of these data: Results with a measured potency or affinity are listed apart. This is one part of the list. Active and inactive are the calls of the source.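 How the source made its calls, unless noted: active means calcium signal rise above buffer-control mean plus 5 SD in both duplicates, and also a hit in the primary screen; inactive means the rest.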
Assays:
[1] = system: TRPC4 beta (transient receptor potential cation channel C4), mouse; experiment: TRPC4 cation channel opening, retest – cell-based, Fluo4 calcium, HEK293 TRPC4beta/mu-opioid, duplicates, 10 µM, confirmation (AID 2426;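 active means fluorescence ratio normalized to control raised more than 50% in primary screen plus both repeat runs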); settings: Fluo4 calcium fluorescence, at 10 µM; hits give high values
[2] = system: transient receptor potential cation channel C4 beta (TRPC4), mouse; experiment: TRPC4 cation channel opening, second retest – cell-based, second round, Fluo4, HEK293 TRPC4beta/mu-opioid, 1 µM, confirmation (AID 2461;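 active means primary screen active and over 50% activation in each of two duplicate runs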); settings: Fluo4 calcium fluorescence, at 1 µM; hits give high values
[3] = system: TRPC4 (transient receptor potential cation channel C4 beta), mouse; experiment: potentiation of DAMGO EC20 TRPC4 response – cell-based, second round, Fluo-4, HEK293 TRPC4beta/mu-opioid, 1 µM, confirmation (AID 2554;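 active means primary screen hit whose fluorescence ratio, in both repeats, exceeds the weak agonist control mean by 3 SD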); settings: DAMGO EC20, Fluo-4 calcium flux, at 1 µM; hits give high values
[4] = system: TRPC4 beta (transient receptor potential cation channel C4), mouse; experiment: potentiation of DAMGO EC20 TRPC4 response – cell-based, Fluo-4, HEK293 TRPC4beta/mu-opioid, confirmation (AID 2555;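 active means primary screen hit whose calcium fluorescence ratio, in both repeats, exceeds the weak agonist control mean by 3 SD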); settings: DAMGO EC20, Fluo-4 calcium flux, at 10 µM; hits give high values
[5] = target: Short transient receptor potential channel 4 (Mus musculus) (UniProt Q9QUQ5); experiment: blockers of DAMGO-evoked TRPC4 calcium flux – cell-based, Fluo4, HEK293 TRPC4beta/mu-opioid, confirmation (AID 2636;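 active means calcium signal cut by more than 3 SD below the full-agonist control yet still positive, in both repeats and the earlier primary screen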); settings: at 10 µM; hits give high values
Chain of Short transient receptor potential channel 4 (Mus musculus) (Q9QUQ5 whole entry, looked up): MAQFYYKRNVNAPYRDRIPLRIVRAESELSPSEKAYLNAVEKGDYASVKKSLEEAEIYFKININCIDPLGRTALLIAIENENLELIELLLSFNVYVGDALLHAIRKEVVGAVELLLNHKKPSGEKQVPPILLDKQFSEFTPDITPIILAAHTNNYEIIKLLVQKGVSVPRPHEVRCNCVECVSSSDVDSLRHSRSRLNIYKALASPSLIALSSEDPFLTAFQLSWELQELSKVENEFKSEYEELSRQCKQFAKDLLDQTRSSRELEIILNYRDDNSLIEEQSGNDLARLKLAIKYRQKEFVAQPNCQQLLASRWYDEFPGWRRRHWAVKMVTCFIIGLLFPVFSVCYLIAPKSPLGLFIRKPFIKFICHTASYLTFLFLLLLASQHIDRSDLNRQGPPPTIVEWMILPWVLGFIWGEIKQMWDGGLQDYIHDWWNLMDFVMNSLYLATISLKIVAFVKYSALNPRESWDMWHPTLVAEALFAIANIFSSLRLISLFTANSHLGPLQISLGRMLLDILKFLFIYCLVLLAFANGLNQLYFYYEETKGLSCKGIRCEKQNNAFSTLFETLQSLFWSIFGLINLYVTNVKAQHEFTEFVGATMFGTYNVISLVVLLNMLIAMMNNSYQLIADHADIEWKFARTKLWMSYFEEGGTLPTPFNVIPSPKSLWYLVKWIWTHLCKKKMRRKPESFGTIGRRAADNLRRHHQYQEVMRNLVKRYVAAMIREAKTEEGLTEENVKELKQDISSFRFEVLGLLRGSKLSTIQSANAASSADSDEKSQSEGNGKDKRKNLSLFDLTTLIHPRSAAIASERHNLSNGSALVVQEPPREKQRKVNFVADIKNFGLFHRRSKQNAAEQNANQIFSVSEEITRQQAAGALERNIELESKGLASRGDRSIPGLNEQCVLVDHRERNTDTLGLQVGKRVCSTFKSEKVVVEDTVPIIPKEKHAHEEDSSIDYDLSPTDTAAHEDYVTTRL

[6] = target: Short transient receptor potential channel 4 (Mus musculus) (UniProt Q9QUQ5); experiment: blockers of DAMGO-evoked TRPC4 calcium flux – cell-based, second round, Fluo4, HEK293 TRPC4beta/mu-opioid, 1 µM, confirmation (AID 2637;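 active means calcium signal ratio cut to more than 3 SD under the fully stimulated control mean yet still positive, in both repeats and the primary screen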); settings: at 1 µM; hits give high values
[7] = target: Short transient receptor potential channel 4 (Mus musculus) (UniProt Q9QUQ5); experiment: calcium entry via TRPC4 opening agents – cell-based, HEK293 TRPC4/mu-opioid, Fluo-4 calcium, dose response (AID 434937;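 active means primary screen activator hit with a dose response curve and TRPC4 channel activation at any tested dose; inactive means no activation, no dose response, or not a primary hit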)
[8] = target: Short transient receptor potential channel 4 (Mus musculus) (UniProt Q9QUQ5); experiment: potentiation of DAMGO-evoked TRPC4 calcium signal – cell-based, HEK293 TRPC4/mu-opioid, Fluo-4 calcium, EC20 DAMGO, dose response (AID 434941;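 active means earlier screen potentiator hit that boosts the TRPC4 ion channel at some dose, with a dose response; inactive means no potentiation, no dose response, or not a prior hit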;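 further: calcium entry triggered by an EC20 dose of DAMGO at the co-expressed mu-opioid receptor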)
[9] = target: Short transient receptor potential channel 4 (Mus musculus) (UniProt Q9QUQ5); experiment: block of DAMGO-driven TRPC4 calcium entry – cell-based, HEK293 TRPC4/mu-opioid, Fluo-4 calcium, dose response (AID 434942;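 active means primary screen inhibitor hit that blocks the TRPC4 channel at some tested dose, yielding a dose curve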)
[10] = target: Short transient receptor potential channel 6 (Mus musculus) (UniProt Q61143); experiment: TRPC6 blockade by TRPC4 inhibitor hits – cell-based, HEK293, membrane potential dye, duplicate, selectivity assay for TRPC4 inhibitor project, confirmation (AID 434948;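 active means active in primary screen and both duplicates, each dropping signal beyond three positive-control SD with fluorescence still positive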); settings: HEK293 TRPC6, membrane potential dye fluorescence, at 10 µM; inhibition: hits give high values, stimulated with maximal-effect acetylcholine unless noted; outcome: stimulated with maximal-effect acetylcholine unless noted
Chain of Short transient receptor potential channel 6 (Mus musculus) (Q61143 whole entry, looked up): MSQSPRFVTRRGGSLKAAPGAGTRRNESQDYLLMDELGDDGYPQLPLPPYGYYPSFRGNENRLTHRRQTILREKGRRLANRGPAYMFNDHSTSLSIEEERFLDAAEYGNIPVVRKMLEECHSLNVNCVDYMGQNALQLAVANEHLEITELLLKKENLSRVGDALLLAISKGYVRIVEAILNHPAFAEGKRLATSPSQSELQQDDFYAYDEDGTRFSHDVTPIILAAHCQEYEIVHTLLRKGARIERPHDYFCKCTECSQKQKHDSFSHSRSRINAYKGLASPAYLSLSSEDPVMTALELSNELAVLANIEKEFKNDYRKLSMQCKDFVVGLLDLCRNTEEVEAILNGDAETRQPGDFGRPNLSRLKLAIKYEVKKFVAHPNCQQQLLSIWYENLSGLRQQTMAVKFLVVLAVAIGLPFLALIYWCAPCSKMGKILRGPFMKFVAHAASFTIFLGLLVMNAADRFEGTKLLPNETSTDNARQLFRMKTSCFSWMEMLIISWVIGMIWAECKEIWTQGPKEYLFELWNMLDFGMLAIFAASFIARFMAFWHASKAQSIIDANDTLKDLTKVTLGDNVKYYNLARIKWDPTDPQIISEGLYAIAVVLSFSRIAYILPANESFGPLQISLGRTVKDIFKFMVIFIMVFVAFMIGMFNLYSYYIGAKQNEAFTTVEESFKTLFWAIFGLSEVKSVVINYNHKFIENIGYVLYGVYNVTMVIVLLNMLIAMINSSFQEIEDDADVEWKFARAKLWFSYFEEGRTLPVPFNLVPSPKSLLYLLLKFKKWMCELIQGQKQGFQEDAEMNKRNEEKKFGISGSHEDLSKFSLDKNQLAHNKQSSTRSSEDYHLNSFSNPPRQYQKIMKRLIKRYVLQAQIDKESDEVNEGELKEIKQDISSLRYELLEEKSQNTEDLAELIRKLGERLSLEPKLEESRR

[11] = target: Short transient receptor potential channel 6 (Mus musculus) (UniProt Q61143); experiment: TRPC6 opening by TRPC4 activator hits – cell-based, HEK293, membrane potential dye, duplicate, selectivity assay for TRPC4 activator project, confirmation (AID 434950;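 active means membrane potential signal rise above negative control mean plus 3 SD in both duplicates, also active in the earlier TRPC4 screen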); settings: HEK293 TRPC6, membrane potential fluorescence, at 10 µM; activation: hits give high values; outcome: activation
[12] = target: Short transient receptor potential channel 6 (Mus musculus) (UniProt Q61143); experiment: positive modulators of mouse TRPC6 channel – HEK293 cells, membrane potential dye, duplicate, selectivity assay for TRPC4 potentiator project, confirmation (AID 434952;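 active means compound raising the membrane signal above positive-control mean plus 3 SD in both repeats, and a primary screen hit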); settings: HEK293 TRPC6, membrane potential dye fluorescence, at 10 µM; maximal acetylcholine added after compound unless noted
[13] = target: Short transient receptor potential channel 4 (Mus musculus) (UniProt Q9QUQ5); experiment: calcium flux activators in TRPC4/5HT1a cells, counter-screen for TRPC4 activator project, cell-based, second counter screen, HEK293 TRPC4/5HT1a, Fluo-4 (AID 434977); settings: Fluo-4 calcium flux, at 10 µM; hits give high values
[14] = serotonin-gated TRPC4 signal block – cell-based, second counter screen, HEK293 TRPC4/5HT1a, Fluo-4, counter-screen for TRPC4 inhibitor project, confirmation (AID 434978;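 active means primary screen active whose calcium signal fell more than 3 SD beyond the full-serotonin control mean in both duplicate plates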;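 further: serotonin given first at submaximal then at maximal dose after compound preincubation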); settings: Fluo-4 calcium flux, at 10 µM; inhibition: hits give high values, serotonin added to trigger calcium flux unless noted; outcome: serotonin added to trigger calcium flux unless noted
[15] = system: TRPC4 (mouse), co-expressed with 5HT1a in HEK293; experiment: enhancement of serotonin-evoked TRPC4 response – cell-based, second counter screen, HEK293 TRPC4/5HT1a, Fluo-4, counter-screen for TRPC4 potentiator project, confirmation (AID 434979;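 active means signal rise over 3 SD above mean of control wells given weak agonist, in both repeats and first screen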); settings: Fluo-4 calcium flux, at 10 µM; outcome: serotonin added at its EC20 dose unless noted; potentiation: hits give high values, serotonin added at its EC20 dose unless noted
[16] = nonspecific calcium rise without TRPC4 – cell-based, HEK293 mu-opioid receptor line, counter-screen for TRPC4 activator project, confirmation (AID 449723;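 active means hit in primary screen, with calcium signal over 5 SD above buffer well mean in both duplicates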;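 further: counter screen cells carry the mu-opioid receptor alone and lack TRPC4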); settings: HEK293 mu-opioid cells, Fluo-4 calcium fluorescence, at 10 µM; hits give high values
[17] = nonspecific potentiation of DAMGO calcium response – cell-based, HEK293 mu-opioid receptor line, counter-screen for TRPC4 allosteric potentiator project, confirmation (AID 449724;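 active means calcium signal rise more than 3 SD above the low-dose agonist control mean, in both duplicate plates and the primary screen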); settings: HEK293 mu-opioid receptor cells, Fluo-4 calcium flux, at 10 µM; compound added before EC20 DAMGO stimulus unless noted
[18] = target: Inward rectifier potassium channel 2 (Mus musculus) (UniProt P35561); experiment: inhibition of Kir2.1 inward rectifier potassium flux – cell-based, FluxOR thallium flux, duplicate, confirmation (AID 2032;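 active means Primary-screen hit whose thallium flux fell at least 3 control SD below untreated wells in both duplicates, with normal baseline fluorescence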); settings: Kir2.1-expressing cells, FluxOR thallium flux fluorescence, at 10 µM; hits give low values
Chain of Inward rectifier potassium channel 2 (Mus musculus) (P35561 whole entry, looked up): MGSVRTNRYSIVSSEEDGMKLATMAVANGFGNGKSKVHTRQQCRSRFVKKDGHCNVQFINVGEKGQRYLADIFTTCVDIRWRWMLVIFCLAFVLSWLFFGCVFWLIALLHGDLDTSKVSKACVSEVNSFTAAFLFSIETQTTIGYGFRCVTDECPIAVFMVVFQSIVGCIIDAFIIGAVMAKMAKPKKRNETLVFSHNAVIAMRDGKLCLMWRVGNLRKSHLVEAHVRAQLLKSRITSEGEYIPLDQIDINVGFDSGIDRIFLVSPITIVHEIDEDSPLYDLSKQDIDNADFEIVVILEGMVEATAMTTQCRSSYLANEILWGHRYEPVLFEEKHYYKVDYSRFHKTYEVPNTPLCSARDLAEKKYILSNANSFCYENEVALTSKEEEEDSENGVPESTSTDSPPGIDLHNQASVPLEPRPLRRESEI

[19] = parental HEK293 cell activity, no Kir2.1 – FluxOR thallium flux, duplicate, single concentration, counter-screen for Kir2.1 inhibitor project, confirmation (AID 2105;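 active means dye signal at least 3 control SD above or below untreated wells in both duplicates, raw fluorescence within 3, either direction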); settings: parental HEK293 cells, FluxOR thallium flux fluorescence, at 10 µM; 0% = unstimulated blank wells

c1ccc2nc(OCCN3CC3)ccc2c1
inactive: outcome [1] | outcome [2] | outcome [3] | outcome [5] | outcome [6] | outcome [7] | outcome [8] | outcome [9] | outcome [10] | outcome [11] | outcome [12] | outcome [13] | outcome [14] | outcome [16] | outcome [17]
active: potentiation [4] 17% | potentiation [15] 16.5%

COc1ccc(C[C@@H]2c3cc(O)c(OC)cc3CCN2C)cc1O
inactive: outcome [1] | outcome [2] | outcome [3] | outcome [4] | outcome [5] | outcome [6] | outcome [7] | outcome [8] | outcome [9] | outcome [10] | outcome [11] | outcome [12] | outcome [13] | outcome [14] | outcome [15] | outcome [16] | outcome [17]

CCNCCNc1ccc([N+](=O)[O-])c2cccnc12
inactive: outcome [1] | outcome [2] | outcome [4] | outcome [5] | outcome [6] | outcome [7] | outcome [8] | outcome [9] | outcome [10] | outcome [11] | outcome [12] | outcome [13] | outcome [14] | outcome [15] | outcome [16] | outcome [17]
active: potentiation [3] 11%

Clc1ccc(OCC#CCN2CCCC2)cc1
inactive: outcome [1] | outcome [2] | outcome [4] | outcome [5] | outcome [6] | outcome [7] | outcome [8] | outcome [9] | outcome [10] | outcome [11] | outcome [12] | outcome [13] | outcome [14] | outcome [16] | outcome [17]
active: potentiation [3] 30% | potentiation [15] 26%

CCNc1cc(N2CCNCC2)ccc1[N+](=O)[O-]
active: potentiation [3] 35% | potentiation [4] 19% | potentiation [15] 17.7%
inactive: outcome [1] | outcome [2] | outcome [5] | outcome [6] | outcome [7] | outcome [8] | outcome [9] | outcome [10] | outcome [11] | outcome [12] | outcome [13] | outcome [14] | outcome [16] | outcome [17]

CCN(CC)P(=O)(/C=C(\Cl)c1ccccc1)/C=C(\Cl)c1ccccc1
active: potentiation [3] 7%
inactive: outcome [1] | outcome [2] | outcome [4] | outcome [5] | outcome [6] | outcome [7] | outcome [8] | outcome [9] | outcome [10] | outcome [11] | outcome [12] | outcome [13] | outcome [14] | outcome [15] | outcome [16] | outcome [17]

Nc1c([N+](=O)[O-])cc(F)c(N2CCNCC2)c1Br
active: potentiation [15] 22.5%
inactive: outcome [1] | outcome [2] | outcome [3] | outcome [4] | outcome [5] | outcome [6] | outcome [7] | outcome [8] | outcome [9] | outcome [10] | outcome [11] | outcome [12] | outcome [13] | outcome [14] | outcome [16] | outcome [17]

CCc1ccc(OCCCN=C(C)c2c(O)n(C)c(=O)n(C)c2=O)cc1
inactive: outcome [1] | outcome [2] | outcome [3] | outcome [4] | outcome [5] | outcome [6] | outcome [7] | outcome [8] | outcome [9] | outcome [10] inactive [setting not given] | outcome [11] | outcome [12] inactive [setting not given] | outcome [13] | outcome [14] inactive [setting not given] | outcome [16] | outcome [17] inactive [setting not given]
active: potentiation [15] 13.7% [hits give high values]

CN1CCN(Cc2cc(=O)n3ccsc3n2)CC1
active: potentiation [15] 20%
inactive: outcome [1] | outcome [2] | outcome [3] | outcome [4] | outcome [5] | outcome [6] | outcome [7] | outcome [8] | outcome [9] | outcome [10] | outcome [11] | outcome [12] | outcome [13] | outcome [14] | outcome [16] | outcome [17]

CCN1CCN(c2cc(N3CCCC3)c([N+](=O)[O-])cc2F)CC1
inactive: outcome [1] | outcome [2] | outcome [5] | outcome [6] | outcome [7] | outcome [8] | outcome [9] | outcome [10] | outcome [11] | outcome [12] | outcome [13] | outcome [14] | outcome [16] | outcome [17]
active: potentiation [3] 31% | potentiation [4] 11% | potentiation [15] 17.9%

CCN1CC2C3CCC(C)(O3)C2C1 (stereo not given)
inactive: outcome [1] | outcome [2] | outcome [3] | outcome [4] | outcome [5] | outcome [6] | outcome [7] | outcome [8] | outcome [9] | outcome [10] | outcome [11] | outcome [12] | outcome [13] | outcome [14] | outcome [15] | outcome [16] | outcome [17]

Cc1ccc(-c2cc(-c3ccccc3)cc(-c3ccccc3)[n+]2-c2ccccc2)cc1
inactive: outcome [1] | outcome [2] | outcome [3] | outcome [5] | outcome [6] | outcome [7] | outcome [8] | outcome [9] | outcome [10] | outcome [11] | outcome [12] | outcome [13] | outcome [14] | outcome [16] | outcome [17]
active: potentiation [4] 18% | potentiation [15] 9.63%

Fc1ccc(N2CCN(Cc3ccc4c(c3)OCO4)CC2)cc1
inactive: outcome [19]
active: Tl flux remaining, % of negative control (hits give low values) [18] 36.5%

COc1cc(-n2c(=S)[nH]c3ccc(C)cc3c2=O)c(Cl)cc1Cl
inactive: outcome [18] | outcome [19]

COc1ccc(C(=O)C2CN(C)CC2c2ccc(Cl)cc2)cc1 (stereo not given)
inactive: outcome [1] | outcome [2] | outcome [3] | outcome [4] | outcome [5] | outcome [6] | outcome [7] | outcome [8] | outcome [9] | outcome [10] | outcome [11] | outcome [12] | outcome [13] | outcome [14] | outcome [15] | outcome [16] | outcome [17]
